89 sequences from the supplement of paper PMC11417369 can be followed below.

Whole data set: some 25,000 sequences, median “ln(normalized median fluorescence intensity)” near 9.3, cut for the highest 2% near 10. Only a selection was taken, and the highest values are over-represented in it overall.

The assay relates to PF3D7_0420300 AP2 domain 1 (GST-tagged). Description: gcPBM binding intensity (ln(normalized median fluorescence intensity)); higher = stronger DNA binding. The essentials: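 The highest Masliner-normalised natural-log median intensity across replicate spots of either probe orientation is reported as binding intensity. GST-tagged P. falciparum DNA-binding domains expressed in E. coli were applied for 1 h to an Agilent 4 × 180k array of primer-extended double-stranded 36-bp intergenic genomic probes plus negative controls, and bound protein was detected with Alexa488 anti-GST antibody and scanned at 488 nm.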
With “TGTATTAATATGGTAATACACACTAATATACTTTTG [CACACA_site1610]”, the “gcPBM binding intensity (ln)” value was determined as 9.38. Take “TTTTTTTTTTGTTGTTGTACTCTTATATTTTTATAT [XGTACX_site6178]”: the “gcPBM binding intensity (ln)” value was determined as 9.7.

As for “TATTTGGGTATTTTTACACACATTAAAATATATATA [CACACA_site5800]”, the “gcPBM binding intensity (ln)” value was 9.33. With “AAGGATCACCCACAAACACACATATATATATATATA [CACACA_site559]”, the “gcPBM binding intensity (ln)” value is 9.76. As for “TTGCATATTTCTAATTGTACATTATTTTATTTTATA [XGTACX_site8451]”, the figure is 9.45; as for “GTTAAAAAAAGGAGAGATCTCACACAAATATATATA [GTGCAC_negctrl_site117]”, 9.22; as for “CACATACACATACAAACACACATTATATATATATAT [CACACA_site8460]”, 9.62. Turning to “AATTTTTTTTTTTTTTTTTTTTATATATGTGTGTGT [XGTACX_negctrl_site129]”, the “gcPBM binding intensity (ln)” value was determined as 9.74. As for “TACAGATACGGACACACACACACACCCAGACAAAAA [CACACA_site4432]”, the figure is 10. As for “AAACAAATAAAATTTATTAAAAAGGTCATATTATTA [CACACA_negctrl_site85]”, the figure is 9.12. In the case of “ACCATATAAATAAACACACACACACCGATATATATA [CACACA_site5310]”, the “gcPBM binding intensity (ln)” value turned out to be 10.1. Turning to “ATAACTTGTATATATACACACACACCCTTTCTTTTT [CACACA_site8600]”, the “gcPBM binding intensity (ln)” value was found to be 10.1.

With “ATAATATATATTAATACACACACACCGATATATATA [CACACA_site9261]”, the “gcPBM binding intensity (ln)” value was 10.1. For the sequence “TATAGATACATATACACACACACACCGACATATATA [CACACA_site9138]”, the “gcPBM binding intensity (ln)” value worked out at 10.3. For “AAAAAAAAAAAACACACACACACATAAATATATATA [CACACA_site149]”, the “gcPBM binding intensity (ln)” value came out at 10.2. For “AAAAAACATACATACACACACATAAATATATATATT [CACACA_site2699]” the value was 10.1. As for “TACTTTTATATGAATACACACAGGAATATATATATG [CACACA_site3568]”, the figure is 9.48; as for “ATTCATCTATTTTGTAGTACTAAATATATATCTACT [XGTACX_site8790]”, 9.46. As for “AATATTATTTAGGAGCGTACGTTTTATTTACATATT [XGTACX_site5188]”, the figure is 9.4; as for “ATAGTATACAGACACACACACACACCGATATATATA [CACACA_site8511]”, 10.3; as for “TCATTTCACAGACACACACACACAATATATTTCCTT [CACACA_site9295]”, 10.2. As to “ATATAATGATGGAAAAGAAAAGAAATAAAAAAAAAA [CACACA_negctrl_site1170]”, the “gcPBM binding intensity (ln)” value turned out to be 9.21.

With “AGGCTCATTTTTTTTAGTACATCAAAAAAAAAAAAA [TGCATGCA_negctrl_site591]”, the “gcPBM binding intensity (ln)” value came to 8.7. For “AAATTTACAATACATTGTACATATTAATAATATTCC [XGTACX_site3646]” the value was 9.17; for “AAAAAAATTCTGACTTGTACATATAAAATTTACAAA [XGTACX_site4408]”, 8.78. On to “AGCAAAAATTAAATAAATAAATATATATATATATAT [TGCATGCA_negctrl_site449]”, for which the “gcPBM binding intensity (ln)” value stood at 9.12.

Take “ATTTATATTTGTATTTGTACTTATATTTATATTTAT [XGTACX_site1540]”: the “gcPBM binding intensity (ln)” value was 9.64. As for “TGTAAATTTGGCATCACACATAAATAAACATATAAA [CACACA_site4497]”, the figure is 9.4. For “TTATTTAGTATATTATGTACATACAATGCCTGGGAA [XGTACX_site4578]” the value was 9.21. As for “ATAATTTATATTCAGAAACACACGAAAAAAAAAAAT [CACACA_site1296]”, the “gcPBM binding intensity (ln)” value was found to be 9.64.

In the case of “AAAAAATCAAAACACACACACACACCCAAAAAAAAA [CACACA_site1444]”, the “gcPBM binding intensity (ln)” value was determined as 10.1. As for “CCCACAGACGGACACACACACACATATATATATATA [CACACA_site4352]”, the figure is 10.1; as for “AATAATAGAAGCACCCACCCACCACCACCCACACAT [CACACA_negctrl_site1033]”, 11.1; as for “TATACATATATATACACACACACATATATATATATA [CACACA_site1299]”, 9.95. Turning to “AACAACTATTACTGCACACATTCTTACACTATATAA [CACACA_site654]”, the “gcPBM binding intensity (ln)” value was determined as 9.75.

“CTTTTTAATAAATATACACACACAAAAAAAAAAAAA [CACACA_site9316]”: the “gcPBM binding intensity (ln)” value is 9.73.

As to “TAAACACCCATACATACACACATACATACACCCATA [CACACA_site5125]”, the “gcPBM binding intensity (ln)” value amounted to 9.58. For “GTACATATAAATATTACACACATTTTCATTTTTAAC [CACACA_site1986]” the value was 9.56. In the case of “AACATACATAAACACACACACACACCCACAGAGACA [CACACA_site4430]”, the “gcPBM binding intensity (ln)” value came out at 10.4. For “CACGCGCACGAACACACACACACACGCATATAAATA [CACACA_site7103]” the value was 10.3; for “AGACAGCGCACAAACACACAAACACCCACCCACATA [CACACA_site451]”, 10.2.

As for “TTAAACTTGAAACACACACACACACCGATATAAAAA [CACACA_site4578]”, the “gcPBM binding intensity (ln)” value turned out to be 10.2. For “TATACCTATAAATACACACACATATAAATAAATATA [CACACA_site6153]” the value was 9.99; for “CACGCATACAGACACACACACACACGGATATAAATA [CACACA_site6445]”, 10.3. As to “TTTATATAACAACAAAATGGAAATATATATGTATGT [TGCATGCA_negctrl_site98]”, the “gcPBM binding intensity (ln)” value was determined as 9.53. As for “ATACATATATATATATGTACATATATTTATATTTAT [XGTACX_site3155]”, the “gcPBM binding intensity (ln)” value was found to be 9.21. For “AAAATGAATATAATGACGCACACTTAAAATTGTTAA [CACACA_site2509]” the value was 9.29; for “TAATAATACCCAAGCACACACACACCCATATATATA [CACACA_site4831]”, 10. Regarding “ATTTTTTTATAAAATTTTTTATATATTAAATATTAT [CACACA_negctrl_site135]”, the “gcPBM binding intensity (ln)” value was 9.04.

Consider “CAACAAAATAAACACACACACACAAACACAAAAAAA [CACACA_site5806]”, for which the “gcPBM binding intensity (ln)” value is 10.3.

With “TTATATTAATTTTGTTGTACTATTTGTGCATTAAAT [XGTACX_site4790]”, the “gcPBM binding intensity (ln)” value was 9.21. As for “CATACATACAAACACACACACACACCCATATATATA [CACACA_site2918]”, the figure is 10.4; as for “AATATAAGCAAATACACACACACATATAAATATGTA [CACACA_site7741]”, 10.2; as for ACTATTAACAGTGTAGTGCAAAAAGGTTAATTATTA, 9.42. As for “ATAAATAAATAAATAAATAAATATACATATACATAT [CACACA_negctrl_site205]”, the figure is 9.39. On to “AAAAACAAAAAAGAAGCACACATATATATATATATA [CACACA_site8779]”, for which the “gcPBM binding intensity (ln)” value was 9.6. As for “AATATATATATACATACATGCATACATATATATATA [TGCATGCA_site784]”, the “gcPBM binding intensity (ln)” value came to 9.24. As for “AAATTTGGTGAAGGATGTACTTTACCTAATACTTGT [XGTACX_site4825]”, the figure is 9.21. For “ATACTAAATGAACACACACACATATAGATTTATAAC [CACACA_site6200]” the value was 10.2. As for “ATACATCAAGGACACACACACACACCCACACCCACA [CACACA_site8013]”, the figure is 10.3; as for “AAAAAAAAATATCACACACACATAAATATAAACCAA [CACACA_site2279]”, 10.1; as for “AAGGCAAACAAACACACACACATATATACCTATATA [CACACA_site5203]”, 10. In the case of “TAATAATCCACAAGCACACACACACCCATATATATA [CACACA_site1267]”, the “gcPBM binding intensity (ln)” value came out at 10. For “CCATTTTTTTTATACGCACACGTCATACTTTTAAAA [CACACA_site4988]” the value was 9.46. As for “AAAATACAGAAACACACACACACACCCATATATATA [CACACA_site3559]”, the figure is 10.3; as for “TAAAACATAAGAGACACACACACATATATATATATA [CACACA_site3643]”, 9.9. As for “TAATTATGCCAACACACACACACACCCAACTAAAAA [CACACA_site8823]”, the figure is 10.2; as for “TTGTTCCACAAAAATTTAGTCAAAAAAAAATAAAAA [TGCATGCA_negctrl_site546]”, 8.79; as for “TATAATCATATTAAGGGTACATATGTGTAAATATTT [XGTACX_site6018]”, 9.23. Consider “TATATAAATATTCGTAGTACAATACAATTATAAGTA [XGTACX_site3068]”, for which the “gcPBM binding intensity (ln)” value is 9.15.

As to “TAATAAATAAATGACACACACACACGCAAAAAAAAA [CACACA_site7275]”, the “gcPBM binding intensity (ln)” value worked out at 10.1. In the case of “AATAAATATATATACACACCCATATATATATATATA [CACACA_site2595]”, the “gcPBM binding intensity (ln)” value worked out at 9.43.

With “AAAAAAAAAAAACATACACACATACATACCTATATA [CACACA_site6575]”, the “gcPBM binding intensity (ln)” value worked out at 9.78. “AATTATCAGGAATGATGTACTGAAATAAAAAAAAAA [XGTACX_site3280]”: the “gcPBM binding intensity (ln)” value was 9.11. For “AAAAGCAAGTTCCAGGGTACATATATATGAAAAAAC [XGTACX_site2408]”, the “gcPBM binding intensity (ln)” value was 9.58. As for “AGCATCATTTTACACACATGCAAATGTAAAATAGGA [TGCATGCA_site460]”, the “gcPBM binding intensity (ln)” value stood at 9.43. As for “CATGTGTTCTATATTTATGTCTAACTTTTTAATTAA [CACACA_negctrl_site904]”, the figure is 9.43. As for “TATAGTTCTTCTATTTGTACATATATTATTATTTAA [XGTACX_site895]”, the figure is 9.26; as for “AGAAAGAAAATATATACACACAAAAAAAAATATATA [CACACA_site1412]”, 9.93. Turning to “CACCCACCCACATACACACACATACACATATATATA [CACACA_site1722]”, the “gcPBM binding intensity (ln)” value came to 10.2. As for “CACGCGCACCAACACACACACACACCCATATATATA [CACACA_site2204]”, the figure is 10.3; as for “ATACTAAATGAACACACACACATATATATATATAAT [CACACA_site4232]”, 10.1. In the case of “AAAAAAAAAAAAAACACACACACAAATACAAATACA [CACACA_site414]”, the “gcPBM binding intensity (ln)” value came out at 10.1.

As for “TACATATATTATTGCACACATATAAAATACCCCCAA [CACACA_site3895]”, the “gcPBM binding intensity (ln)” value turned out to be 9.82. For “CAAACAAACAGACACACACACACACCCAAAAATGAT [CACACA_site2430]”, the “gcPBM binding intensity (ln)” value is 10.4. For “AAAAAAAAAAGACACACACACACAAATACATACACA [CACACA_site6472]” the value was 10.1; for “AATTAATAACAAAATAAACACACATATATAAATACA [CACACA_site8456]”, 9.84. For “TTGTAAGAAAAACACACACACACATATATATATATA [CACACA_site795]” the value was 9.95. Regarding “TAAACATACCTATACACACACACACGCACACGCACA [CACACA_site6372]”, the “gcPBM binding intensity (ln)” value is 10.3.
